Source: PubChem (National Center for Advancing Translational Sciences (NCATS))
An excerpt weighted towards active compounds, which were near 4.6% of everything screened.
NTMT1 inhibitor = blocks human N-terminal methyltransferase 1 activity; Potency, µM (doses to about 114 µM), usual class: inhibitors; 59,000 tested, 2.5% active; Q9BV86; NTMT1 MTase-Glo SAH luminescence, purified enzyme; note: nearly all actives have a fitted effect of over 65% in size
Target sequence (Q9BV86 whole entry, looked up): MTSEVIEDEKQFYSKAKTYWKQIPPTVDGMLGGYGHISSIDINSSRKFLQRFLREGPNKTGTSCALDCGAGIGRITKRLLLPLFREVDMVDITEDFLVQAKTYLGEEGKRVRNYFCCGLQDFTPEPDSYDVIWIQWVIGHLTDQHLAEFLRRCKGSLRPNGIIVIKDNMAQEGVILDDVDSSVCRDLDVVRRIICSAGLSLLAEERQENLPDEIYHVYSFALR
GPR32 ag = GPR32 (DRV1) agonism, beta-arrestin recruitment | AID 1346428 | activation, % at 76.9 µM | 48,000 tested, 2.5% active | O75388 | CHO-K1 GPR32 beta-arrestin PathHunter luminescence, 90 min; zero percent set by DMSO-only wells;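 active = activation of at least 60% and not above a set upper limit, about 1 call in 100 departs from these limits; inconclusive = activation of 40% to 60%, or above that upper limit; inactive = activation under 40%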
Target sequence (O75388 whole entry, looked up): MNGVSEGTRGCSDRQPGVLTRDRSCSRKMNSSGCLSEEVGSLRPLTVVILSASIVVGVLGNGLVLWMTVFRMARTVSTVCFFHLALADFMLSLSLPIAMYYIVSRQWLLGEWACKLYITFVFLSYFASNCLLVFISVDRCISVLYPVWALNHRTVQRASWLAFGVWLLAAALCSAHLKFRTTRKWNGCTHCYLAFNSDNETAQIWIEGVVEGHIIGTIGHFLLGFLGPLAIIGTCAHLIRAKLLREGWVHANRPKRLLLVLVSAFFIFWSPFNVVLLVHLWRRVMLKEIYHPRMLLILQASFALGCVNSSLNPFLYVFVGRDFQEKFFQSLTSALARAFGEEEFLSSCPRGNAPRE
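Step 1: seed CHO-K1 GPR32 beta-arrestin cells, 2,500/well, overnight at 37 °C. Step 2: add compounds, 90 min at 37 °C. Step 3: detection reagent, 1 h ambient, then luminescence.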
HTT prom inh = HTT promoter inhibition | 48,000 tested, 0.93% active | HEK293 HTT promoter firefly luciferase reporter, 24 h | Potency, µM (doses to about 57.5 µM), usual class: inhibitors; note: nearly all actives have a fitted effect of over 50% in size
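Firefly luciferase signal from promoter-reporter HEK293 cells was scaled between vehicle (0%) and zero RLU (-100%). Compounds were tested at final concentrations of up to 57.5 uM over 24 h at 37 degrees C. PTC124 at 50 uM final served as control inhibitor.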
HTT-AS promoter = HTT-AS promoter activation. HEK293 HTT-AS promoter firefly luciferase reporter, 24 h; response scale: percent change from vehicle, -100% = no light. Potency, µM (top dose mostly 57.5 µM), most hits filed as activators. 48,000 tested, 0.24% active. AID 1508624; note: nearly all actives have a fitted effect of over 55% in size
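Quantitative HTS used concentration series of up to 57.5 uM final on HEK293 luciferase reporter cells, 24 h at 37 degrees C. Readout was Dual-Glo firefly luminescence.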
Numbers stand for hits; – = inactive; ? = inconclusive; · = not tested or not shown; ! = repeats disagree; [ ] = remark or other dose. Unless noted, calls come from the whole dose curve; as a rule, active = well fitted curve in the direction sought with a large enough effect; inconclusive = small, poorly fitted or top-dose-only effect, or another doubt; inactive = no such curve, though single readings can be large; an effect the other way counts as inactive or inconclusive.

SMILES	NTMT1 inhibitor	GPR32 ag	HTT prom inh	HTT-AS promoter
Cc1cnc(-c2ccccc2C(C)C)nc1NCc1ccc(-c2ccnc(C(F)(F)F)c2)cc1	–	·	·	·
COc1ccc(-c2cn3nc(SCC(=O)Nc4ccccc4F)ccc3n2)cc1	–	–	4µM	–
CCOc1cccc(NC(=O)C2CC(=O)N(C)C(=Nc3ccc(OC)cc3)S2)c1 (stereo not given)	–	–	–	–
CCC(=O)N1c2ccccc2CC1C(=O)NCCN1CCN(c2ccccc2F)CC1 (stereo not given)	–	–	–	–
Cc1c(C(=O)OC[C@H]2CCCO2)[nH]c2c1C(=O)CC(c1ccco1)C2 (stereo not given in full)	50µM	·	·	·
O=C(Nc1ccc(S(=O)(=O)Nc2ncc(-c3ccccc3)s2)cc1)c1ccc2ccccc2c1	–	·	·	·
CCc1nn(CC(=O)N2CCN(c3cccc(C)c3C)CC2)c(=O)c2cc3sccc3n12	–	–	–	–
N#Cc1ccc(NS(=O)(=O)c2ccc(NC(=O)Cc3ccc(Cl)c(Cl)c3)cc2)cc1	–	·	·	·
Cc1cccc(-n2ncc3c(Nc4ccc(C)c(Cl)c4)ncnc32)c1	?	74	–	–
O=C1NC(=O)[C@@H](c2c[nH]c3ccccc23)[C@H]1c1cn2c3c(cccc13)CCC2	–	·	·	·
Cc1ccc(C(=O)Nc2ccccc2)cc1S(=O)(=O)Nc1ccccc1	–	95	–	–
Cc1cc(NS(=O)(=O)c2ccc(NC(=O)Cc3ccc(C)c(C)c3)cc2)no1	–	·	·	·
CC1=C(C(=O)NCc2ccccc2)C(c2ccccc2Br)N=C(Nc2nc3ccccc3o2)N1 (stereo not given)	–	·	·	·
Oc1ccc(O)cc1	35µM	–	–	–
Cc1cc(NC(=O)CCNS(=O)(=O)c2ccc3c(c2)CCCC(=O)N3)ccc1Br	–	100	–	–
CCc1cccc(C)c1Nc1c(-c2cccc(O)c2)nc2cnccn12	?	?	–	–
COc1cccc(CNC(=O)Cn2nc(-c3ccc(Cl)cc3)ccc2=O)c1	–	76	–	–
O=C(CCl)Nc1cccc(NC2=NS(=O)(=O)c3ccccc32)c1	–	·	·	·
O=C1N/C(=C\c2ccco2)C(=O)N1Cc1ccccc1	–	·	·	·
Cc1ccc(-n2nc(C(=O)N3CCN(c4cccc(C(F)(F)F)c4)CC3)c(=O)n(C)c2=O)cc1	?	–	32µM	–
Cc1cc2nn(-c3ccccc3)nc2cc1NC(=O)Cc1ccc(Cl)cc1	–	–	–	?
CC(C)(C)OC(=O)N[C@@H](Cc1ccc(O[S+](=O)([O-])c2cccc3cnccc23)cc1)C(=O)Nc1ccc(-c2ccccc2)cc1	–	·	·	·
O=c1c(O)c(-c2ccc(O)c(O)c2)oc2cc(O)ccc12	50µM!	·	?	–
COc1ccc(S(=O)(=O)N(CC(=O)NC(C)c2ccccc2)c2ccc(C)cc2)cc1OC (stereo not given)	–	76	?	–
COc1cc2c(Nc3ccc(Cl)c(Cl)c3F)ncnc2cc1OCC1C[C@@H]2CN(C)C[C@@H]2C1 (stereo not given in full)	11µM	·	·	·
SMILES	NTMT1 inhibitor	GPR32 ag	HTT prom inh	HTT-AS promoter
Cc1ccccc1NC(=O)Nc1ccc2nc(N3CCN(C)CC3)cc(C)c2c1	–	–	–	–
O=S(=O)(Nc1nc(CN2CCOCC2)nc2sc3c(c12)CCC3)c1ccc2c(c1)OCCO2	–	·	·	·
Cc1ccc(-c2nn(CC(=O)N(C)C(C)c3ccco3)c(=O)cc2C)cc1 (stereo not given)	–	·	·	·
O=C(Nc1nnc(SCc2cc(=O)c3ccccc3[nH]2)s1)c1ccccc1	–	–	?	–
COc1cc2ncnc(Nc3cc(Br)c(O)c(Br)c3)c2cc1OC	?	·	–	–
CC1(C)C[C@H]2C=C(C=O)[C@]3(C(=O)O)C[C@]3(C)[C@H]2C1	–	·	·	·
Cc1ccc(NC(=O)C(=O)NCC2(c3ccccc3)CCCC2)cc1Cl	–	–	–	–
C=C[C@H]1[C@H](O[C@@H]2O[C@H](CO)[C@@H](O)[C@H](O)[C@H]2O)OC=C(C(=O)OC)[C@H]1CCO	–	·	·	·
O=C(N/N=C/c1ccccc1O)c1ccncc1	–	96	–	–
O=C(NCCCN1CCN(c2ccc(F)cc2)CC1)Nc1ccc(Cl)cc1	–	83	–	–
Cc1ccc(-n2ncc3c(NC4CCCC4)ncnc32)cc1	–	112	?	–
CCn1ccc2c(OCC(=O)Nc3ccccc3C)cccc2c1=O	–	–	–	–
Cc1ccc(NC(=O)CSc2n[nH]c(-c3ccc(F)cc3)n2)cc1F	–	67	–	–
O=c1c2ccccc2nc2sc(Nc3ccc4c(c3)CNC4)nn12	50µM	·	·	·
CCCS(=O)c1ccc2nc(NC(=O)OC)[nH]c2c1 (stereo not given)	50µM!	–	–	–
Cc1ccc2nc(-c3ccc(C)c(NC(=O)CSc4ccc(Cl)cc4)c3)oc2c1	–	–	–	6.3µM
O=C(CSc1nnc2[nH]c(=O)cc(-c3ccccc3)n12)Nc1cc(C(F)(F)F)ccc1Cl	?	–	–	18µM
O=C(COCC(=O)N1CCN(C(c2ccccc2)c2ccccc2)CC1)Nc1ccc(Cl)cc1C(=O)O	–	·	·	·
CNC1CCC(N(Cc2cccc(-c3ccncc3)c2)C(=O)c2sc3c(F)ccc(F)c3c2Cl)CC1 (stereo not given)	71µM!	·	–	–
COc1cccc(CNc2ccc(S(=O)(=O)Nc3ccc(-c4ccccc4)cc3)cc2)c1O	–	·	·	·
O=c1c2ccccc2nc2sc(Nc3cccc(Br)c3)nn12	–	·	·	·
CC(=O)O[C@@](C)(C(=O)/C=C/C(C)(C)O)[C@H]1[C@H](O)C[C@@]2(C)[C@@H]3CC=C4[C@@H](C=C(O)C(=O)C4(C)C)[C@]3(C)C(=O)C[C@]12C	–	·	·	·
CCC[C@H](NC(=O)[C@@H]1[C@H]2CCC[C@H]2CN1C(=O)[C@@H](NC(=O)[C@@H](NC(=O)c1cnccn1)C1CCCCC1)C(C)(C)C)C(=O)C(=O)NC1CC1	45µM	·	·	·
CCCSc1ccc2nc(NC(=O)OC)[nH]c2c1	–	–	–	–
Cc1ccc(C)c(NC(=O)CN(CCc2ccccc2)S(=O)(=O)c2ccccc2)c1	–	–	?	–
SMILES	NTMT1 inhibitor	GPR32 ag	HTT prom inh	HTT-AS promoter
O=C1CCCC2CC(Nc3nc4ccccc4o3)CC(c3ccccc3)C12 (stereo not given)	–	·	·	·
Cc1ccc2oc(-c3cc(NC(=O)Cc4ccccc4)ccc3Cl)nc2c1	·	64	·	·
Cn1ccc2c(OCC(=O)Nc3ccc(OC(F)(F)F)cc3)cccc2c1=O	–	–	20µM	–
Cc1cccc(OCC(=O)Nc2ccc3nc(Nc4cccc(Cl)c4)cc(C)c3c2)c1	–	103	–	–
CCn1cc2nc(SCC(=O)Nc3cccc(Cl)c3C)n(Cc3ccc(Cl)cc3)c(=O)c2n1	?	–	–	–
Oc1ccc(NCc2ccccc2OCc2ccccc2F)cc1	?	–	–	–
O=C(Nc1ccccc1)c1ccc(Cl)c(S(=O)(=O)Nc2ccccc2)c1	?	91	–	?
Nc1cccc2c(N)cccc12	35µM	–	–	–
Cc1cccc(C(=O)NNc2ncnc3c2cnn3-c2ccc(C)cc2C)c1	?	113	–	–
CN(C)C/C=C/C(=O)Nc1cc2c(Nc3ccc(F)c(Cl)c3)ncnc2cc1O[C@H]1CCOC1	3.2µM	·	·	·
